Assay outcomes deposited in PubChem by DiRusso Lab, Biochemistry Department, University of Nebraska.
This is one part of a sample in which hits are shown more often than they occur.
Algae TAG accum = inducers of TAG accumulation in Chlamydomonas, primary screen, qHTS, Chlamydomonas reinhardtii | Nile Red fluorescence, 72 h | calls only at 10 µM (by protocol) | AID 1159537, 2015 | 0.84% of 44,000 active; call rule not given here;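 also: hits raise Nile Red signal meaning more stored TAG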
Each line names hits and unclear results; the compound was inactive in the other large screens.

CCc1ccccc1NC(=O)C1CCN(C(=O)c2ccccc2)CC1	none
CC1CCC(N2CCN(c3ccccc3)CC2)C1 (stereo not drawn)	Algae TAG accum active
COc1ccc(-c2csc(C(C#N)=CNc3ccc([N+](=O)[O-])cc3)n2)cc1OC	none
O=S(=O)(NCc1ccc(Cl)c(Cl)c1)c1ccccc1	none
CCc1ccc(-c2csc(Nc3cccc(OC)c3)n2)cc1	none
Cc1ccc(CN2CCC(C(=O)N3CCN(c4ccccc4F)CC3)CC2)o1	Algae TAG accum active
COc1ccccc1C(=O)Nc1cccc(Br)c1	none
Cc1ccc(C(=O)NC(C)C2CC3CCC2C3)s1 (stereo not drawn)	Algae TAG accum active
O=C(CN1CCCCC1)Nc1ncc(Cc2ccc(Br)cc2)s1	Algae TAG accum active
COc1ccc(C(=O)Nc2ccccc2-c2ccccc2)cc1	none
Cc1cc(Br)ccc1OCCCN1CCCC1	none
COc1cc([N+](=O)[O-])ccc1NC(=O)CN1C(=O)c2ccccc2C1=O	none
NNc1nc(Nc2ccccc2)nc(N2CCOCC2)n1	none
COc1ccccc1C(=O)Nc1ccc(-c2nnc(SCC(=O)c3ccccc3)n2C)cc1	none
O=C(Nc1ccc(Cl)cc1O)c1ccco1	none
O=C(Nc1ncc(Cc2ccc(F)cc2)s1)C1CCCO1 (stereo not drawn)	none
O=C(COc1ccc(Br)cc1Cl)N1CCN(c2ccc([N+](=O)[O-])cc2)CC1	none
COc1ccc(NC(=O)CCC2CCCCC2)c([N+](=O)[O-])c1	Algae TAG accum active
CN1CCN(CCCOc2ccc(C(=O)c3ccccc3)cc2)CC1	none
Oc1ccc(C2CC(c3ccccc3O)=NN2)cc1 (stereo not drawn)	none
COc1ccc(N2CCN(Cc3cccnc3)CC2)cc1	none
COc1ccc(C(=O)NCc2ccc(Cl)c(Cl)c2)c(OC)c1	none
COc1ccc(N2C(=O)CC(N3CCC(C(O)(c4ccccc4)c4ccccc4)CC3)C2=O)cc1 (stereo not drawn)	none
O=C(Nc1ccc(S(=O)(=O)Nc2nccs2)cc1)Nc1ccc(Cl)c(Cl)c1	none
COc1ccc(S(=O)(=O)NCCSCc2ccc(C)cc2)cc1	none
Cc1c(C(=O)Nc2ccc(F)c(F)c2)cccc1[N+](=O)[O-]	Algae TAG accum active
CCOc1ccc(C(=O)NCCNC(=O)c2ccc(OCC)cc2)cc1	Algae TAG accum active
Cc1ccc(C(=O)NCCSC2CCCCC2)cc1[N+](=O)[O-]	none
COc1ccc(C2(CNCC(O)c3cccc([N+](=O)[O-])c3)CCCC2)cc1OC (stereo not drawn)	none
O=C(C1COc2ccccc2O1)N1CCN(Cc2ccccc2)CC1 (stereo not drawn)	Algae TAG accum active
COc1ccccc1N(CC(=O)NCc1ccc(Cl)cc1)S(C)(=O)=O	none
O=S(=O)(c1ccc(F)cc1)c1ccc(F)cc1	none
OC(COc1ccc(Br)cc1)CN1CCN(Cc2ccccc2)CC1 (stereo not drawn)	none
Cc1c(NC(=O)COc2ccc(Br)cc2)cccc1[N+](=O)[O-]	Algae TAG accum active
Cc1ccc(OCCCN2CCCC2)c([N+](=O)[O-])c1	none
CC(NC(=O)c1ccccc1Br)C1CC2CCC1C2 (stereo not drawn)	none
O=C(Nc1ccc(Br)cc1)C1(c2ccccc2)CCOCC1	none
COc1cc(CN2CCN(Cc3ccc([N+](=O)[O-])cc3)CC2)cc(OC)c1	Algae TAG accum active
O=C(CSc1cccs1)NC1=NN(c2ccccc2)C(=O)C1	none
Cc1ccc(NC(=O)CCC2CCCCC2)c([N+](=O)[O-])c1	none
O=C(NC1CCN(Cc2ccccc2)CC1)c1ccc(Cl)cc1Cl	Algae TAG accum active
CCC(C(=O)Nc1ccc(Cl)cc1)c1ccccc1 (stereo not drawn)	none
COc1ccc(Cl)cc1NS(=O)(=O)c1cc(Cl)ccc1OC	none
CCC(C)c1ccc(OCCCCN2CCN(C)CC2)cc1 (stereo not drawn)	none
COc1ccc(NC(=O)CCC2CCCCC2)c(OC)c1	none
O=C(CSc1nnnn1-c1ccc2c(c1)OCO2)Nc1ccc(Oc2ccccc2)cc1	none
CN1CCN(Cc2ccc(-c3ccccc3Cl)o2)CC1	Algae TAG accum active
CCOc1ccc(OCCOCCN2CCOCC2)cc1	none
CCN1CCC(N2CCN(C=O)CC2)CC1	none
O=C(CSc1n[nH]c(-c2ccco2)n1)c1ccc(O)c(O)c1	none
O=C(Nc1cccc(-c2nc3ncccc3o2)c1)c1ccccc1I	none
Cc1ccc(C)c(N(CC(=O)NCc2ccncc2)S(C)(=O)=O)c1	none
O=C(O)C1CCN(C(=O)c2ccc(F)cc2)CC1	Algae TAG accum active
Cc1cccc(NC(=O)COc2ccc(Br)cc2)c1C	none
COc1ccccc1N1CCN(C2CCC(C)CC2)CC1 (stereo not drawn)	none
COc1ccc(CNCc2cccc([N+](=O)[O-])c2)cc1OC	none
COc1ccc(OC)c(CN2CCN(Cc3ccc([N+](=O)[O-])cc3)CC2)c1	Algae TAG accum active
CC(C)c1ccc(CNC(=O)C(=O)Nc2ccccc2Cl)cc1	none
Cc1ccccc1OCCN1CCCCC1	none
CC(O)c1nc2ccccc2n1Cc1ccccc1Cl (stereo not drawn)	none
CCOc1ccc(N(C(C)C(=O)NCc2ccccc2OC)S(C)(=O)=O)cc1 (stereo not drawn)	none
CCC1CCCCN1S(=O)(=O)N(C)C (stereo not drawn)	none
O=C(C1CCN(Cc2ccccc2F)CC1)N1CCCC1	none
CCOc1cc(C(=O)Nc2ccc([N+](=O)[O-])cc2Cl)cc(OCC)c1OCC	none
Cc1cc(Br)ccc1OCCCN1CCN(C)CC1	Algae TAG accum active
COc1cc(C(=O)Nc2cccc(NC(=O)c3ccccc3)c2)cc(OC)c1OC	none
Cc1cc(C)c(S(=O)(=O)N2CCN(c3ccccc3)CC2)cc1Br	none
Cc1c(NC(=O)C23CC4CC(CC(C4)C2)C3)c(=O)n(-c2ccccc2)n1C	none
Nn1c(SCC(=O)Nc2ccccc2F)nnc1-c1ccc(Cl)cc1Cl	none
O=C1C2C3CCC(C3)C2C(=O)N1c1nccs1 (stereo not drawn)	Algae TAG accum active
Cc1cccc(N2CCN(C(=O)C3CCN(CC(C)C)CC3)CC2)c1C	none
O=C1C2C(C(=O)N1c1nccs1)C1C=CC2C12CC2 (stereo not drawn)	none
Cc1ccccc1OCCCN1CCOCC1	none
COc1ccc(Cc2cnc(NC(=O)Cc3ccccc3)s2)cc1	none
CCCOc1ccc(C(=O)Nc2ccccc2I)cc1	none
Cc1ccc(CN2CCC(C(=O)NCc3ccccc3Cl)CC2)cc1	Algae TAG accum active
O=Cc1ccc(-c2ccc(N3CCCCC3)c([N+](=O)[O-])c2)o1	none
COc1ccc(C(O)=C2C(=O)C(=O)N(CCN3CCOCC3)C2c2cccs2)cc1C (stereo not drawn)	none
Cc1ccc(CNC(=O)C(=O)NCc2ccccc2Cl)cc1	none
O=C(C1CCCCC1)N1CCN(c2ccccc2F)CC1	none
Nc1nonc1-c1nc2ccccc2n1CC(=O)Nc1ccccc1I	none
O=C(CN1CCCCC1)Nc1ccccc1NC(=O)CN1CCCCC1	none
CCc1ccc(CN2CCN(C(=O)c3ccc(OC)c(OC)c3)CC2)cc1	none
C/C(=C\c1ccccc1)CN1CCC(C(=O)N2CCN(Cc3ccc4c(c3)OCO4)CC2)CC1	none
OC(Cc1ccccc1)c1ccccc1 (stereo not drawn)	none
COc1ccccc1N1CCN(C2CCN(Cc3cccc(Cl)c3)CC2)CC1	Algae TAG accum active
Cc1cc(C)cc(OCC(=O)Nc2ccccc2I)c1	none
Cc1ccc(C(=O)NCCC2=CCCCC2)o1	none
Cc1ccc(C)c(N2CCN(C3CCCCCC3)CC2)c1	Algae TAG accum active
O=C(CSc1nc2ccccc2[nH]1)N1CCN(C(=O)CSc2nc3ccccc3[nH]2)CC1	none
O=S(=O)(c1ccc(Cl)cc1)N1CCN(C2CCCC2)CC1	none
COc1ccc(N2CCN(C(=O)C3COc4ccccc4O3)CC2)cc1 (stereo not drawn)	none
O=C(CN1CCCCC1)Nc1ncc(Cc2ccc(F)cc2)s1	Algae TAG accum active
